About 83,000 compounds went through this panel and 20% of them were active in at least one assay; those are over-represented in the sample as a whole.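 Interpretation: 100, growth as untreated; towards 0, rising growth inhibition; 0, no net growth; 0 to -100, cell death. Compounds scoring below 10 were considered active.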 A number with no mark means an inactive call. Active and inactive are the calls of the source.
How the values were obtained:
Test in all cases: NCI-60 one-dose screen, 48 h (100 = growth as untreated, 0 = no growth, -100 = all killed)
Conditions in all cases: 10 µM
HCT-15 colon = tested on: HCT-15 colon
HT29 colon = tested on: HT29 colon
SNB-75 CNS = tested on: SNB-75 CNS
SNB-19 CNS = tested on: SNB-19 CNS
U251 CNS = tested on: U251 CNS
PC-3 prostate = tested on: PC-3 prostate
SK-MEL-5 melanoma = tested on: SK-MEL-5 melanoma
UACC-62 melanoma = tested on: UACC-62 melanoma
LOX IMVI melanoma = tested on: LOX IMVI melanoma
SK-MEL-28 melanoma = tested on: SK-MEL-28 melanoma

Row | SMILES | growth (HCT-15 colon) | growth (HT29 colon) | growth (SNB-75 CNS) | growth (SNB-19 CNS) | growth (U251 CNS) | growth (PC-3 prostate) | growth (SK-MEL-5 melanoma) | growth (UACC-62 melanoma) | growth (LOX IMVI melanoma) | growth (SK-MEL-28 melanoma)
1 | CC1(C)[C@@H](NCO)CC[C@]2(C)[C@H]3C(=O)C=C4[C@@H]5C[C@](C)(CO)CC[C@]5(C)CC[C@@]4(C)[C@]3(C)CC[C@@H]12 | 13.6% | 13.9% | 106% | 70.1% | 18.9% | 31.3% | 61% | 50.2% | -74.8% (active) | -29.5% (active)
2 | CCOc1ccc(Nc2nc3ccccc3nc2Nc2ccc(OCC)cc2)cc1 | 26.8% | 27.9% | 90.9% | 39.7% | 32.3% | 19.8% | 81.6% | 73.3% | 83.8% | 99%
3 | O=C(Nc1ccc(I)cc1)Nc1nc2ccc([N+](=O)[O-])cc2s1 | -100% (active) | -93.3% (active) | -93.4% (active) | -94.3% (active) | -94% (active) | -75.7% (active) | -100% (active) | -98% (active) | -100% (active) | -99% (active)
4 | COc1csc(/C=N/NC(=O)c2[nH]c3ccc(Br)cc3c2-c2ccccc2)c1 | 0.545% (active) | -30.8% (active) | 4.17% (active) | 29.1% | 9.71% (active) | 14.9% | -37.2% (active) | 20.3% | 12.6% | 35.3%
5 | CN1CCN(c2ccc(Nc3nc(NCCCNC(=O)C4CCCCC4)c4sccc4n3)cc2)CC1 | 2.76% (active) | -1.75% (active) | 62.9% | 77.3% | 17.1% | 50.6% | 22.3% | 48.5% | 10.2% | -81.3% (active)
6 | N#Cc1ccc(-c2nn(-c3ccc(C(=O)O)cc3)cc2CNc2cc(Cl)cc(C(F)(F)F)c2)cc1 | 7.93% (active) | 18.8% | 31% | 20.9% | 18.5% | 14.1% | -64.1% (active) | -48.8% (active) | -24% (active) | 12.2%
7 | CC(=O)Nc1ccc(-n2cnc3cc(-c4ccc(O)cc4)ccc32)cc1C | 49.2% | 61.6% | 58.4% | 58.4% | 47.7% | 58.5% | 46.4% | 42.9% | 53.3% | 51.8%
8 | CO[C@H]1CSS[C@@H]1Cn1nc(-c2ccc(Oc3ccccc3)cc2)c2c(N)ncnc21 | 22.1% | 17.2% | 104% | 29.6% | 24.6% | 41.2% | -4.24% (active) | -69.5% (active) | 36.8% | -35.8% (active)
9 | O=C(NO)c1ccc(Cn2ccc3c(NCc4ccccc4)ncnc32)cc1 | -16.7% (active) | 0.726% (active) | -8.17% (active) | -7.76% (active) | -34% (active) | 7.14% (active) | -75% (active) | -43.3% (active) | -99.6% (active) | 0.239% (active)
10 | C=C(C)[C@@H]1CC[C@]2(COP(=O)(OCC)OCC)CC[C@]3(C)[C@H](CC[C@@H]4[C@@](C)(CCCN)[C@H](C(=C)C)CC[C@]43C)[C@@H]12 | 9.75% (active) | 5.73% (active) | 34.4% | 40.4% | 21% | 13.1% | -47.6% (active) | 35.3% | 1.01% (active) | 31.7%
11 | O=C1NC(=NC23CC4CC(CC(C4)C2)C3)N/C1=C\c1ccc2ncccc2n1 | -16.2% (active) | -17.4% (active) | -70.7% (active) | -7.61% (active) | 5.17% (active) | -0.602% (active) | -68.3% (active) | -64.4% (active) | -42.6% (active) | -30.2% (active)
12 | Cc1noc2c(Cc3ccccc3)nn(CC(=O)N/N=C/c3ccc(Br)cc3)c(=O)c12 | 76.5% | 71.1% | 35.3% | 75.4% | 18.4% | 82.7% | 85.5% | 79.7% | 45.9% | 99.5%
13 | O=C(CNc1nc(-c2ccccc2)cs1)Nc1ccc(Cl)cc1 | -85.4% (active) | -51% (active) | -44.9% (active) | -100% (active) | -87.3% (active) | -40% (active) | -96.9% (active) | -92.4% (active) | -90.5% (active) | -96.2% (active)
14 | CCCCCCCCCCCCCCCCCCCC(=O)NCCc1c[nH]c2ccc(OC(=O)NOCCOCCOCCOCCOCCOCCOCCOCCOCCOCCOCCOCCOCCOCCOCCOCCOCCOCCOCCOCCOCCOCCOC)cc12 | 77.7% | -71.8% (active) | 37.3% | 22.3% | -16.8% (active) | 6.43% (active) | -16.3% (active) | -69.4% (active) | -90.7% (active) | -2.99% (active)
15 | COc1ccc2[nH]c(O)c(N=NC(=O)COc3ccc(NC(=O)Nc4ccc(Cl)cc4)cc3)c2c1 | 99.5% | 8.21% (active) | 42.8% | 3.67% (active) | -87.2% (active) | 18% | 32.2% | -30.2% (active) | -59.7% (active) | -72.3% (active)
16 | C=CC(=O)Nc1nc(-c2cccc(NS(=O)(=O)c3cccc4c(N(C)C)cccc34)c2)cs1 | -76.8% (active) | -56.3% (active) | 5.83% (active) | 15.6% | -59% (active) | -26% (active) | -87.7% (active) | -86.8% (active) | -95.2% (active) | -93.6% (active)
17 | O=S(=O)(c1ccc(Cl)cc1)c1nc(-c2ccccc2)oc1S(=O)(=O)c1ccc(Cl)cc1 | 47.4% | 89.7% | 76.5% | 94.9% | 79.9% | 103% | 91.9% | 90.4% | 19.7% | 104%
18 | CC1(C)CC[C@]2(C(=O)N3CCOCC3)CC[C@]3(C)C(=CC[C@@H]4[C@@]5(C)CC[C@H](NCO)C(C)(C)[C@@H]5CC[C@]43C)[C@H]2C1 | -83% (active) | -60.8% (active) | -93.2% (active) | -95.8% (active) | -88.7% (active) | -61.6% (active) | -97.6% (active) | -93.9% (active) | -83.8% (active) | -98.9% (active)
19 | O=c1[nH]c2ccccc2cc1CSc1ccc(Nc2nccc(-c3ccc(Cl)cc3)n2)cc1 | 8.92% (active) | 0.0418% (active) | -41.8% (active) | -40.3% (active) | -72.3% (active) | 8.58% (active) | 48.2% | 23.7% | -79.6% (active) | 43.2%
20 | COc1ccc(CN2[C@@H](C(=O)NCc3ccc(C(=O)NO)cc3)Cc3c([nH]c4ccccc34)[C@@H]2C2CC2)cc1 | 19.5% | 10.9% | -12% (active) | 34.4% | 24.8% | 30.2% | -19.9% (active) | 3.09% (active) | 11.7% | 24.8%
21 | COc1ccc2nc(Cl)c(-c3cc(-c4ccccc4)nc(=S)[nH]3)cc2c1 | 46.4% | 43.7% | 41.5% | 83.6% | 87.2% | 67.3% | 6.49% (active) | 23.2% | 60.3% | 50%
